Reference: PubChem BioAssay (EPA / NIEHS)
Active and inactive are the calls of the source. The calls were made as follows: active = hit-call score of the fitted dose curve at least 0.9, where 1 is the maximum; inactive = score below 0.9.

Columns and labels:
Details in all cases: mRNA level, 48 h; actives raise or lower the signal
[1] = read-out: Interleukin 6 (IL6), IL6 (gene 3569); test: LTEA_HepaRG_IL6: Life Technologies and Expression Analysis (LTEA) Assay for Interleukin 6 (IL6) using HepaRG (AID 2283509)
Outline: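 Differentiated human HepaRG cells, plated 48 h then switched to serum-free induction medium, were exposed in duplicate for 48 h to eight half-log concentrations up to 100 uM in 0.5% DMSO. IL6 mRNA measured by qRT-PCR, normalized to ACTB/GAPDH/POLR2A.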

[2] = read-out: Potassium channel subfamily K member 1 (KCNK1), KCNK1 (gene 3775); test: LTEA_HepaRG_KCNK1: Life Technologies and Expression Analysis (LTEA) Assay for Potassium channel subfamily K member 1 (KCNK1) using HepaRG (AID 2283511)
Outline: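 Differentiated human HepaRG cells in serum-free induction medium were exposed in duplicate for 48 h to 8 half-log concentrations up to 100 uM in 0.5% DMSO. KCNK1 mRNA was measured by TaqMan qRT-PCR, normalized to ACTB, GAPDH and POLR2A, and fitted bidirectionally versus DMSO.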

[3] = read-out: Keratin 19 (KRT19), KRT19 (gene 3880); test: LTEA_HepaRG_KRT19: Life Technologies and Expression Analysis (LTEA) Assay for Keratin 19 (KRT19) using HepaRG (AID 2283512)
Outline: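 Readout is qRT-PCR of KRT19 mRNA, normalized to ACTB, GAPDH and POLR2A, from HepaRG cells treated 48 h with eight-point half-log dilutions topping at 100 uM. Activity in either direction is scored relative to 0.5% DMSO vehicle.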

[4] = read-out: JUN Transcription Factor, JUN (gene 3725); test: LTEA_HepaRG_JUN: Life Technologies and Expression Analysis (LTEA) Assay for JUN Transcription Factor using HepaRG (AID 2283513)
Outline: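 Differentiated HepaRG cells were exposed to chemicals for 48 h in serum-free induction medium, 8 concentrations from 100 uM in half-log steps, 0.5% DMSO vehicle, in duplicate. JUN mRNA was quantified by TaqMan qRT-PCR, normalized to ACTB, GAPDH, POLR2A.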

[5] = read-out: Lipase C (LIPC), LIPC (gene 3990); test: LTEA_HepaRG_LIPC: Life Technologies and Expression Analysis (LTEA) Assay for Lipase C (LIPC) using HepaRG (AID 2283514)
Outline: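 Differentiated human HepaRG cells in serum-free induction medium were exposed in duplicate for 48 h to eight concentrations (top 100 uM, half-log steps, 0.5% DMSO). LIPC mRNA was quantified by TaqMan qRT-PCR, normalized to ACTB, GAPDH and POLR2A, with bidirectional fitting versus DMSO.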

[6] = read-out: Lipoprotein lipase (LPL), LPL (gene 4023); test: LTEA_HepaRG_LPL: Life Technologies and Expression Analysis (LTEA) Assay for Lipoprotein lipase (LPL) using HepaRG (AID 2283515)
Outline: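 Differentiated human HepaRG cells in serum-free induction medium were exposed in duplicate for 48 h to eight half-log concentrations (top 100 uM) in 0.5% DMSO. LPL mRNA was quantified by TaqMan qRT-PCR, normalized to ACTB, GAPDH and POLR2A.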

[7] = read-out: MicroRNA 122 (MIR122), gene 406906; test: LTEA_HepaRG_MIR122: Life Technologies and Expression Analysis (LTEA) Assay for MicroRNA 122 (MIR122) using HepaRG (AID 2283516); also: the transcript read is the microRNA miR-122
Outline: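 Differentiated human HepaRG cells were exposed 48 h in serum-free induction medium to eight half-log concentrations (top 100 uM, 0.5% DMSO). Transcript level was measured by TaqMan qRT-PCR, normalized to ACTB, GAPDH and POLR2A, and fitted bidirectionally versus DMSO.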

[8] = read-out: matrix metalloproteinase-10 (MMP10), MMP10 (gene 4319); test: LTEA_HepaRG_MMP10: Life Technologies and Expression Analysis (LTEA) Assay for matrix metalloproteinase-10 (MMP10) using HepaRG (AID 2283517)
Outline: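 HepaRG, collagen I, ~100,000 cells/well; serum-free induction medium; 48 h exposure, duplicate, 8-pt half-log to 100 uM, 0.5% DMSO. Readout: TaqMan qRT-PCR, normalized to ACTB/GAPDH/POLR2A; bidirectional fit vs DMSO.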

MYC, MYC (gene 4609) = test: LTEA_HepaRG_MYC: Life Technologies and Expression Analysis (LTEA) Assay for MYC using HepaRG (AID 2283518)
Outline: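 Expression changes were scored by TaqMan qRT-PCR with ACTB, GAPDH and POLR2A normalization. Cultures in serum-free induction medium received duplicate 8-point concentration series, highest 100 uM, for 48 h; DMSO (0.5%) served as baseline.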

[9] = read-out: matrix metalloproteinase-3 (MMP3), MMP3 (gene 4314); test: LTEA_HepaRG_MMP3: Life Technologies and Expression Analysis (LTEA) Assay for matrix metalloproteinase-3 (MMP3) using HepaRG (AID 2283519)
Outline: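 Differentiated human HepaRG cells, plated 48 h on collagen I, were exposed in duplicate for 48 h in serum-free induction medium to eight half-log concentrations up to 100 uM in 0.5% DMSO. MMP3 mRNA was quantified by TaqMan qRT-PCR, normalised to ACTB, GAPDH and POLR2A.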

[10] = read-out: Paternally Expressed 10 (PEG10), PEG10 (gene 23089); test: LTEA_HepaRG_PEG10: Life Technologies and Expression Analysis (LTEA) Assay for Paternally Expressed 10 (PEG10) using HepaRG (AID 2283520)
Outline: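 Differentiated HepaRG cells, plated 48 h then switched to serum-free induction medium, were exposed in duplicate for 48 h to eight half-log concentrations topping at 100 uM in 0.5% DMSO. PEG10 mRNA was quantified by TaqMan qRT-PCR, normalised to ACTB, GAPDH and POLR2A.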

[11] = read-out: Protein phosphatase 2A (PPP2R4), PTPA (gene 5524); test: LTEA_HepaRG_PPP2R4: Life Technologies and Expression Analysis (LTEA) Assay for Protein phosphatase 2A (PPP2R4) using HepaRG (AID 2283522)
Outline: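 Differentiated HepaRG cells in serum-free induction medium were exposed in duplicate for 48 h to eight concentrations, top 100 uM with half-log dilutions, in 0.5% DMSO. PPP2R4 mRNA was quantified by TaqMan qRT-PCR, normalized to ACTB, GAPDH and POLR2A.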

[12] = read-out: Phosphatase and tensin (PTEN), PTEN (gene 5728); test: LTEA_HepaRG_PTEN: Life Technologies and Expression Analysis (LTEA) Assay for Phosphatase and tensin (PTEN) using HepaRG (AID 2283523)
Outline: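 Differentiated human HepaRG cells, plated 48 h then switched to serum-free induction medium, were exposed in duplicate for 48 h to eight half-log concentrations up to 100 uM in 0.5% DMSO. PTEN mRNA measured by TaqMan qRT-PCR, normalized to ACTB/GAPDH/POLR2A, bidirectional fit versus DMSO.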

[13] = read-out: solute carrier (SLC22A1), SLC22A1 (gene 6580); test: LTEA_HepaRG_SLC22A1: Life Technologies and Expression Analysis (LTEA) Assay for solute carrier (SLC22A1) using HepaRG (AID 2283524)
Outline: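 Human HepaRG cells were plated 48 h, switched to serum-free induction medium, then exposed in duplicate for 48 h to 8-point half-log series from 100 uM in 0.5% DMSO. SLC22A1 mRNA measured by qRT-PCR, normalized to ACTB/GAPDH/POLR2A, fitted bidirectionally versus DMSO.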

[14] = read-out: Pyruvate Dehydrogenase Kinase 4 (PDK4), PDK4 (gene 5166); test: LTEA_HepaRG_PDK4: Life Technologies and Expression Analysis (LTEA) Assay for Pyruvate Dehydrogenase Kinase 4 (PDK4) using HepaRG (AID 2283525)
Outline: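 Differentiated human HepaRG cells, pre-cultured 48 h, were exposed in duplicate for 48 h in serum-free induction medium to eight half-log concentrations up to 100 uM in 0.5% DMSO. PDK4 mRNA was quantified by qRT-PCR, normalized to ACTB, GAPDH and POLR2A, bidirectional fitting versus DMSO.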

[15] = read-out: NAD(P)H dehydrogenase [quinone] 1 (NQO1), NQO1 (gene 1728); test: LTEA_HepaRG_NQO1: Life Technologies and Expression Analysis (LTEA) Assay for NAD(P)H dehydrogenase [quinone] 1 (NQO1) using HepaRG (AID 2283526)
Outline: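 Differentiated HepaRG cells, plated 48 h and then switched to serum-free induction medium, were exposed in duplicate for 48 h to 8-point half-log concentrations up to 100 uM in 0.5% DMSO. mRNA measured by qRT-PCR, normalized to ACTB, GAPDH, POLR2A; bidirectional fit versus DMSO.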

[16] = read-out: Nuclear factor erythroid 2-related factor 2 (Homo sapiens) (UniProt Q16236); test: LTEA_HepaRG_NFE2L2: Life Technologies and Expression Analysis (LTEA) Assay for Nuclear factor erythroid 2-related factor 2 (NFE2L2) Transcription Factor using HepaRG (AID 2283527)
Outline: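 Differentiated human HepaRG cells in serum-free induction medium were exposed for 48 h to eight concentrations (top 100 uM, half-log dilutions, 0.5% DMSO), in duplicate. NFE2L2 mRNA was quantified by TaqMan qRT-PCR, normalized to ACTB, GAPDH and POLR2A, with bidirectional fitting versus DMSO.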

[17] = read-out: Nuclear factor NF-kappa-B p105 subunit (Homo sapiens) (UniProt P19838); test: LTEA_HepaRG_NFKB1: Life Technologies and Expression Analysis (LTEA) Assay for Nuclear Factor Kappa B Subunit 1 (NFKB1) using HepaRG (AID 2283521);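 also: TaqMan qRT-PCR transcript normalised to ACTB GAPDH and POLR2A housekeeping genes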
Outline: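 Differentiated human HepaRG cells were exposed for 48 h in serum-free induction medium to eight concentrations (top 100 uM, half-log steps, 0.5% DMSO), in duplicate. NFKB1 mRNA was measured by TaqMan qRT-PCR, normalized to ACTB/GAPDH/POLR2A, and fitted bidirectionally against DMSO.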

[18] = read-out: Interleukin 6 Receptor (IL6R), IL6R (gene 3570); test: LTEA_HepaRG_IL6R: Life Technologies and Expression Analysis (LTEA) Assay for Interleukin 6 Receptor (IL6R) using HepaRG (AID 2283510)
Outline: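 Differentiated human HepaRG cells, plated 48 h then switched to serum-free induction medium, were dosed in duplicate for 48 h at eight half-log concentrations up to 100 uM in 0.5% DMSO. IL6R mRNA quantified by qRT-PCR, normalized to ACTB/GAPDH/POLR2A; bidirectional fit versus DMSO.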

Measured: AC50

Nuclear factor erythroid 2-related factor 2 (Homo sapiens), sequence (Q16236 whole entry, looked up): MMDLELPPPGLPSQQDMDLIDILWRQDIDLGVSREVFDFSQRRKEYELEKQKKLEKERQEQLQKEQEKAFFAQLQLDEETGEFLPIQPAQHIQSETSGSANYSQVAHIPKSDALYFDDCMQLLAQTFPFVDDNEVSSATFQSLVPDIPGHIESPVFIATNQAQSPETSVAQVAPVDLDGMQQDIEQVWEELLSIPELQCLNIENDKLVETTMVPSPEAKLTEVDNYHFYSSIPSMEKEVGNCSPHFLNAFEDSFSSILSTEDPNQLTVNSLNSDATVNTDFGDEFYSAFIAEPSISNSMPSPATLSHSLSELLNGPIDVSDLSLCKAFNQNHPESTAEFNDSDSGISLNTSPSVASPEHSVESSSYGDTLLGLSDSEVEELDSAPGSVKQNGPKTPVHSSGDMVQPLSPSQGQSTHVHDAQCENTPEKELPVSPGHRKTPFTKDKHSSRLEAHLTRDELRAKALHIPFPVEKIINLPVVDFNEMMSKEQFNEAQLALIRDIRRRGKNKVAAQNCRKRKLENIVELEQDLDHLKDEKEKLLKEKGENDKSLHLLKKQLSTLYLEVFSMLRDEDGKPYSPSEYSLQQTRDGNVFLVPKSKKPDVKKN
Nuclear factor NF-kappa-B p105 subunit (Homo sapiens), sequence (P19838 whole entry, looked up): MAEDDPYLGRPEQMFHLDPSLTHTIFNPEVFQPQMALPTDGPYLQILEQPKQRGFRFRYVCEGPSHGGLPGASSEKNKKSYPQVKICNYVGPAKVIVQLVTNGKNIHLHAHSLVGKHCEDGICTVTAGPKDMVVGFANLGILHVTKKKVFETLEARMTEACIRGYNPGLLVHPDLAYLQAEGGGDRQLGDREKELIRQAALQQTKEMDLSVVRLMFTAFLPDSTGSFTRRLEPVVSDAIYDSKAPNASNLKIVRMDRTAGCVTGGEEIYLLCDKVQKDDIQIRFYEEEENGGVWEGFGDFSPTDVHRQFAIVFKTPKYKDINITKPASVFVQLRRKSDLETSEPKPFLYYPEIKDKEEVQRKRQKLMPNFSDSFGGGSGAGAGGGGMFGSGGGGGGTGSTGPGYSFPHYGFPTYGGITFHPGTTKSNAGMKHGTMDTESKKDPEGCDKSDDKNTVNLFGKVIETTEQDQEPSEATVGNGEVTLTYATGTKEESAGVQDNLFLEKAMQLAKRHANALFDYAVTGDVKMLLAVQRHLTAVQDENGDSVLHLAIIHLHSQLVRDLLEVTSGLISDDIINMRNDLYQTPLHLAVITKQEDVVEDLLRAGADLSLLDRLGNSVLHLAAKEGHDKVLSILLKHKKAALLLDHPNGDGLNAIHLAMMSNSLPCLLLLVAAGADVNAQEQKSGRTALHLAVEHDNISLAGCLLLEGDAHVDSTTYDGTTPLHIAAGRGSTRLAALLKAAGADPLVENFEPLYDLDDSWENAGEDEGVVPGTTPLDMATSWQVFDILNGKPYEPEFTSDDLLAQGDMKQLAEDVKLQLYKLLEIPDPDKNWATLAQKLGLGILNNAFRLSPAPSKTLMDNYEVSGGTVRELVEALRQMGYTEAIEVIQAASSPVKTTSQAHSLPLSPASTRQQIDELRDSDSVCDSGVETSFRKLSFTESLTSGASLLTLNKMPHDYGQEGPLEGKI

COc1ccc(S(=O)(=O)N2C(=O)[C@@](c3ccccc3OC)(N3C[C@H](O)C[C@H]3C(=O)N(C)C)c3cc(Cl)ccc32)c(OC)c1
active: [1] 58.2 µM | [2] 50 µM | [5] 15.8 µM | [6] 12.1 µM | [7] 50 µM | [8] 50 µM | MYC, MYC (gene 4609) 76.5 µM | [9] 50 µM | [10] 21.5 µM | [11] 32.4 µM | [12] 16.8 µM | [13] 20.5 µM | [14] 13.9 µM | [15] 29.5 µM | [16] 83.2 µM
inactive: [3] | [4]

Cc1ccc(N(C)C)cc1
not listed: [18]
inactive: all other assays above

FC(F)(F)C(F)(F)C(F)(F)C(F)(F)C(F)(F)C(F)(F)CCI
not listed: [17] | [18]
inactive: all other assays above

CCCCCCC(=O)OCC
not listed: [18]
inactive: all other assays above

C[C@]12C=CC(=O)C=C1CC[C@@H]1[C@@H]2C(=O)C[C@@]2(C)[C@H]1CC[C@]2(O)C(=O)CO
not listed: [4] | MYC, MYC (gene 4609)
inactive: all other assays above

COC(=O)c1ccc(O)cc1
not listed: [18]
inactive: all other assays above

CCOC(=O)CCC(=O)OCC
active: [6] 85 µM | [12] 81.2 µM
not listed: [17]
inactive: all other assays above

Cc1nc(C)nc(N2C[C@@H](C)N(c3ccnc([C@@H](C)O)n3)[C@@H](C)C2)n1
active: [9] 25 µM
not listed: [5] | [13]
inactive: all other assays above

Cc1ccccc1Cl
not listed: [17]
inactive: all other assays above

NS(=O)(=O)c1cc2c(cc1Cl)NCNS2(=O)=O
not listed: [17]
inactive: all other assays above

NC(=O)Cn1c(=O)cc(CCN2CCN(c3nccc4sccc34)CC2)c2ccc(F)cc21
active: [5] 50 µM | [6] 50 µM | [10] 50 µM
inactive: all other assays above

C=CCc1ccc(O)c(OC)c1
not listed: [17]
inactive: all other assays above

CC(=O)Oc1ccccc1C(=O)O
not listed: [18]
inactive: all other assays above

CCCCCCCCCCCCCCCC
not listed: [17] | [18]
inactive: all other assays above

C[Si]1(C)O[Si](C)(C)O[Si](C)(C)O[Si](C)(C)O1
not listed: [18]
inactive: all other assays above

CC(=O)OC/C=C(\C)CCC=C(C)C
not listed: [17] | [18]
inactive: all other assays above
